Compound activity as filed in PubChem BioAssay.
Shown are actives, neighbours in structure and some others; about 0.9% of the full set was active somewhere.
BLM inh – inhibitors of human Bloom syndrome helicase BLM. recombinant BLM DNA unwinding, fluorescence dequenching. Potency, µM (titrated, usually from 56.1 µM), for inactives: at the highest dose activity change, negative = inhibition, most hits filed as inhibitors. 0.2% of 350,000 active. AID 2528;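 also: plate controls were vehicle for no effect and no enzyme for full effect; nearly all actives have a fitted effect of over 35% in size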
TR SRC2 fluor cs – Texas Red fluorescence interference in TRb-SRC2 counter-screen. TRb/SRC2 Texas Red total fluorescence interference. Potency, µM (series often up to 106 µM), for the others: at the top dose fluorescence change, negative = quenching. 0.29% of 280,000 active; active = well fitted curve in either direction with a large enough effect; inconclusive = small, poorly fitted or top-dose-only effect
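Human TRβ ligand-binding domain (0.6 uM) and Texas Red SRC2 peptide (20 nM) in Tris buffer with 1 uM T3 and 5% DMSO were incubated with pinned compound for 5 hr at ambient temperature. Total fluorescence was computed as S + 2P (555/632 nm).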
RECQ1 helicase – RECQ1 (human) helicase inhibition; P46063; RECQ1 DNA unwinding, red fluorescence kinetic read; Potency, µM (doses to about 57.3 µM), for the others: at the top dose activity, negative = inhibition, most hits filed as inhibitors; 0.54% of 240,000 active;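 also: plate controls were vehicle for no effect and no enzyme for full effect; nearly all actives have a fitted effect of over 30% in size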
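RECQ1T1 50 nM; forked duplex (20 bp + 30-nt ss tails) 200 nM, ATP 2 mM final; pH 8.0, 2 mM MgCl2, 2.5 ug/ml poly(dI-dC); 15 min compound preincubation; discontinuous kinetic read over 2 h at RT.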
APE1 inh – APE1 (human) endonuclease inhibition | recombinant APE1, TAMRA/BHQ-2 abasic DNA cleavage fluorescence | Potency, µM (highest dose often 65.8 µM), for inactives: at the highest dose activity change, negative = inhibition, actives largely listed as inhibitors | 0.35% of 350,000 active;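 also: plate controls were vehicle for no effect and reference inhibitor for full effect; nearly all actives have a fitted effect of over 55% in size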
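Measures dequenching upon AP-site incision of a 5'-TAMRA/3'-BHQ-2 THF-containing duplex, 50 nM; human APE1 0.75 nM after 15 min room-temperature exposure to compound; kinetic three-point read at one-minute spacing.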
TRb SRC2 PPI – inhibitors of human thyroid hormone receptor beta-SRC2 interaction. TRbeta-SRC2 peptide binding, fluorescence polarization; receptor liganded with 1 µM T3. AID 1469. 0.065% of 280,000 active. P10828. Potency, µM (series often up to 106 µM), inactives show at the top dose activity change, negative = inhibition, usual class: inhibitors;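 also: plate controls were bound peptide for no effect and peptide without receptor for full effect; nearly all actives have a fitted effect of over 50% in size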
Target sequence (P10828 whole entry, looked up): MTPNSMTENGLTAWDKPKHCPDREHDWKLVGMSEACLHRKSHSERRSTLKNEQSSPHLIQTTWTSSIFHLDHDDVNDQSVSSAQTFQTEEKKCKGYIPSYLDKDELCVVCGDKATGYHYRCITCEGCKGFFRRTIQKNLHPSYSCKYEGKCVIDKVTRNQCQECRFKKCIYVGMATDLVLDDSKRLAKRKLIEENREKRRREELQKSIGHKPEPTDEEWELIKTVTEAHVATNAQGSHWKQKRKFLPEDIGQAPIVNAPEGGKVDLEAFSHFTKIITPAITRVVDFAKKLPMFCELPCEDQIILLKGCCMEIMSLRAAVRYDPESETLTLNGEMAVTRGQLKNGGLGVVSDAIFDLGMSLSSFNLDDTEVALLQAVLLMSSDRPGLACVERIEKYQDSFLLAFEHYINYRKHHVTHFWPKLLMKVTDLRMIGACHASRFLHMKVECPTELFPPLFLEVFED
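Human TRb ligand-binding domain (0.6 uM) is mixed with 20 nM Texas Red SRC2 peptide and 1 uM T3; after compound addition and 5 hr at ambient temperature, polarization is measured and normalized to unbound and bound controls.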
GoLoco inh red – blocks human Gai1 binding to RGS12 GoLoco peptide, red readout; P63096; Gai1:RGS12 GoLoco peptide FP, rhodamine, 10 min; Potency, µM (series often up to 61.6 µM), for inactives: at the top dose activity, negative = inhibition, hits mostly inhibitors; 0.44% of 230,000 active; active = well fitted inhibition curve with a large enough effect, not every such curve was filed as active; inactive = no such curve, though single readings can be large or run the other way; also: nearly all actives have a fitted effect of over 30% in size
Numbers without * were called inactive; ! = not confirmed by another sample; [ ] = another dose, or the depositor's remark. Unless noted, calls follow the shape of the dose curve; as a rule, active = well fitted curve in the direction sought with a large enough effect; inconclusive = small, poorly fitted or top-dose-only effect, or another doubt; inactive = no such curve, though single readings can be large; an effect the other way counts as inactive or inconclusive. Unless noted, % is scaled to controls: 0 for no effect and ±100 for the full control effect; potency is read from the fitted curve at half-maximal effect.

Screening CC(C)(C)n1ncc2c(=O)n(Cc3cccc(OC(F)(F)F)c3)cnc21 returned APE1 inh -4.0%.
For O=c1cc(-c2ccc(O)c(O)c2)oc2cc(O)c([C@@H]3O[C@H](CO)[C@@H](O)[C@H](O)[C@H]3O)c(O)c12 the results were BLM inh 6.6%, TR SRC2 fluor cs -12.1%, RECQ1 helicase inactive, APE1 inh -10.2% and TRb SRC2 PPI 5.8%.
Screening Oc1ccc(/C=N/Nc2nc(-c3cccnc3)nc3ccccc23)c(O)c1 returned BLM inh -23.1%, TR SRC2 fluor cs -16.5%, RECQ1 helicase -1.3%, APE1 inh inconclusive, TRb SRC2 PPI 9.0% and GoLoco inh red 43.6%.
`Cc1ccc2oc(C(=O)Nc3ccc(S(=O)(=O)N(C)c4ccccc4)cc3)cc(=O)c2c1` gave BLM inh 1.1%, TR SRC2 fluor cs 100µM*[quencher] and TRb SRC2 PPI -10.1%.
For Cc1noc(C)c1C(=O)N1CCC2(CCCN(c3ncccn3)C2)CC1 the results were BLM inh -14.3%, RECQ1 helicase -6.6%, APE1 inh 20.7% and GoLoco inh red 9.0%.
`O=C1OCC2OC(O)C(O)C(O)C2OC(=O)c2cc(O)c(O)c(O)c2-c2c(O)c(O)c3oc(=O)c4c(c(O)c(O)c5oc(=O)c2c3c54)-c2c1cc(O)c(O)c2O` (stereo unspecified) gave BLM inh 0.708µM*, TR SRC2 fluor cs -8.7%, RECQ1 helicase 0.398µM*, APE1 inh 0.0355µM*, TRb SRC2 PPI 0.4% and GoLoco inh red -45.4%.
`O=S(=O)(Nc1ccc(C(F)(F)F)cc1)c1ccc2c(c1)OCCO2` gave BLM inh -5.7%, TR SRC2 fluor cs -3.6% and TRb SRC2 PPI 10.3%.
For CCN(CCO)c1ccc(NC(=S)Nc2cccc(S(=O)(=O)N(C)C)c2)cc1 the results were BLM inh -19.7%, TR SRC2 fluor cs -12.8%, RECQ1 helicase 39.8µM*, APE1 inh inconclusive, TRb SRC2 PPI inconclusive and GoLoco inh red 1.4%.
NC(CCCCCP(=O)(c1ccccc1)c1ccccc1)C(=O)O (stereo unspecified) was read as BLM inh -7.6%, TR SRC2 fluor cs -0.5%, RECQ1 helicase -14.0%, APE1 inh 14.1µM*, TRb SRC2 PPI -0.8% and GoLoco inh red 16.0%.
`CC(Cc1c[nH]c2ccccc12)C(=O)O` (stereo unspecified) gave BLM inh -7.0%, TR SRC2 fluor cs -0.8%, RECQ1 helicase 35.5µM*, APE1 inh inconclusive, TRb SRC2 PPI 0.2% and GoLoco inh red -7.7%.
COc1ccc(/C=N\NC(=O)c2ccc(-c3ccccc3)cc2)c(OC)c1OC was read as BLM inh -2.0% and APE1 inh 7.7%.
For O=C(/C=C/c1ccccc1)N1CCC(c2ccccc2)C1 (stereo unspecified) the results were BLM inh -2.5%, TR SRC2 fluor cs 1.4%, RECQ1 helicase -2.2%, APE1 inh -5.2%, TRb SRC2 PPI -4.5% and GoLoco inh red 9.9%.
Cc1cc2c(N)cccc2nn1 was read as BLM inh 5.62µM*, TR SRC2 fluor cs -1.0%, RECQ1 helicase -3.4%, APE1 inh -1.0%, TRb SRC2 PPI 3.5% and GoLoco inh red 8.91µM*.
O=C(Cn1c(SCCOc2ccccc2)nc2ccccc21)N1CCOCC1 was read as BLM inh -11.6%, TR SRC2 fluor cs -3.3% and TRb SRC2 PPI -4.9%.
CCCCCOc1ccc(C2NC(=O)NC2=O)cc1 (stereo unspecified) was read as BLM inh -10.4%, TR SRC2 fluor cs -1.1%, RECQ1 helicase -11.2%, APE1 inh -9.9%, TRb SRC2 PPI -11.1% and GoLoco inh red 1.4%.
For Cc1cc(=O)[nH]c2nnc(SCc3ccc(Cl)c(Cl)c3)n12 the results were BLM inh 2.6%, TR SRC2 fluor cs -1.4% and TRb SRC2 PPI -2.1%.
`Oc1ccc(C(O)CNCCCCCCNCC(O)c2ccc(O)c(O)c2)cc1O` (stereo unspecified) gave BLM inh 1.9%.
`O=C(c1ccc(-n2cccn2)cc1)N1CCc2c([nH]c3ccccc23)C1c1ccccn1` (stereo unspecified) gave BLM inh 12.6µM*, TR SRC2 fluor cs -4.7%, RECQ1 helicase 5.8%, APE1 inh -0.1%, TRb SRC2 PPI -0.8% and GoLoco inh red 11.0%.
Screening Cn1cc(CNC(=O)c2cnn3c2NC(=C2CC2)C=C3C(F)F)cn1 returned APE1 inh 8.0%.
Cc1ccc(Cl)cc1NC(=O)C1CCN(c2nc3ccccc3n3cccc23)CC1 was read as BLM inh -8.4%, TR SRC2 fluor cs -21.4% and TRb SRC2 PPI -1.0%.
`O=C(O)C(Oc1ccc(Cl)cc1)Oc1ccc(Cl)cc1` gave TR SRC2 fluor cs -2.1%[201 µM] and TRb SRC2 PPI 5.1%[201 µM].
For Cc1ccc2nc(NC(=O)CCCc3nc4ccccc4s3)sc2c1 the results were BLM inh -7.5%, TR SRC2 fluor cs -0.9%, RECQ1 helicase -13.3%, APE1 inh 13.2%, TRb SRC2 PPI -7.1% and GoLoco inh red -30.7%.
Oc1ccc(/C=N/Nc2ccnc3cc(Cl)ccc23)cc1O was read as BLM inh 28.2µM*, TR SRC2 fluor cs -8.2%, RECQ1 helicase -21.0%, APE1 inh inconclusive, TRb SRC2 PPI -7.8% and GoLoco inh red 8.0%.
For CCCC1=Nc2cc(C(=O)NCc3ccc(OC)cc3)ccc2Sc2ccc(C)cc21 the results were BLM inh -8.5%, TR SRC2 fluor cs 1.1% and TRb SRC2 PPI -1.2%.
For COc1cc(C2c3c([nH]c(=O)[nH]c3=O)Nc3ccc4ccccc4c32)cc(OC)c1OC (stereo unspecified) the results were BLM inh 25.1µM*, TR SRC2 fluor cs -5.6%, RECQ1 helicase inactive, APE1 inh -6.7%, TRb SRC2 PPI -7.3% and GoLoco inh red -0.2%.
O=C(CSc1nnc(SCc2ccccc2)s1)N/N=C/C=C/c1ccco1 was read as BLM inh 25.1µM*, TR SRC2 fluor cs inconclusive, RECQ1 helicase 22.4µM*, APE1 inh 12.6µM*, TRb SRC2 PPI -1.1% and GoLoco inh red 6.2%.
For COc1cc2ncnc(Nc3cccc(Cl)c3)c2cc1OC the results were BLM inh -6.5%, TR SRC2 fluor cs -14.2%, RECQ1 helicase -8.0%, APE1 inh inconclusive, TRb SRC2 PPI 11.3% and GoLoco inh red 2µM*!.
CCOC(=O)c1c(-c2ccc(C)cc2)csc1NC(=O)c1cc2ccccc2oc1=O was read as BLM inh -7.4%, TR SRC2 fluor cs -2.8%, RECQ1 helicase -9.7%, APE1 inh -3.3%, TRb SRC2 PPI -9.1% and GoLoco inh red 10.9%.
